Values without a mark were called inactive.

Chain of WLS (lysine site: K217) (Q5T9L3 whole entry): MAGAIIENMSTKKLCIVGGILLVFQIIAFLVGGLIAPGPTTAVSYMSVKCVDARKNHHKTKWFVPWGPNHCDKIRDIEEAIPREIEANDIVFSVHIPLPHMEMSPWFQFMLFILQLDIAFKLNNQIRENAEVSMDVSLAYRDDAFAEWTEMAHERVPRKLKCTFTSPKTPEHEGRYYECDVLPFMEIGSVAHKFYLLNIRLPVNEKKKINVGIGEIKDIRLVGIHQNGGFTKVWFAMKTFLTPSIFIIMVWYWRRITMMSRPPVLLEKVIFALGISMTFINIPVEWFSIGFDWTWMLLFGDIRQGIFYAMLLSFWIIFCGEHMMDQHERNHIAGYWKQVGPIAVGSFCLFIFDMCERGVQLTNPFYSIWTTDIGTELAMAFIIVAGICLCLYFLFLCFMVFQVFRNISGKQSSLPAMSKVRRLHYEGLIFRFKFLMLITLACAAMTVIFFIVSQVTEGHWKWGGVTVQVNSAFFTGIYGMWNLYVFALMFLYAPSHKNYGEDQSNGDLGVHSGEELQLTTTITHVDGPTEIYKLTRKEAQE

The assay has as its target WLS (lysine site: K217) (UniProt Q5T9L3). Briefly: lysine labeling ratio R10:1 (500 µM / 50 µM probe), SILAC-ABPP in living cells; higher = lower intrinsic lysine reactivity toward the probe, active = 2 or less. The following applies: HeLa; probe concentrations 500 vs 50 µM. How it is done: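 Living HeLa cells (SILAC light/heavy) in PBS at room temperature were labeled with 50 µM versus 500 µM of the lysine-reactive, reductant-cleavable probe OPA-S-S-alkyne (SILAC labeling time not stated). Probe-modified peptides were CuAAC-biotinylated, captured on neutravidin and eluted with DTT/IAA, then quantified by LC-MS/MS. R = median peptide ratio per lysine (500/50 µM), combined over 3 forward and 3 reverse SILAC replicates. Ratios are capped at 20; R < 2 = hyper-reactive.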
Take `C#CCNC(=O)CCSSCCC(=O)NCCc1ccc(C=O)c(C=O)c1`: the “lysine labeling ratio R10:1” value is 2.13.

These data come from the supplement of paper PMC11001985.
